Pf apPOL inh: Pf-apPOL DNA polymerase inhibition; Recombinant Pf-apPOL, molecular beacon fluorescence, 1.5 h; inhibition, % at 10 µM; 210,000 tested, 0.25% active; AID 1794808
mHTT CaM bind: inhibitors of human mutant huntingtin-calmodulin interaction; AID 1671202; AlphaScreen His-mHTT/GST-CaM binding, luminescence; 190,000 tested, 3.6% active; P42858; inhibition, % at 15 µM
Target sequence (P42858 whole entry, looked up, change not shown): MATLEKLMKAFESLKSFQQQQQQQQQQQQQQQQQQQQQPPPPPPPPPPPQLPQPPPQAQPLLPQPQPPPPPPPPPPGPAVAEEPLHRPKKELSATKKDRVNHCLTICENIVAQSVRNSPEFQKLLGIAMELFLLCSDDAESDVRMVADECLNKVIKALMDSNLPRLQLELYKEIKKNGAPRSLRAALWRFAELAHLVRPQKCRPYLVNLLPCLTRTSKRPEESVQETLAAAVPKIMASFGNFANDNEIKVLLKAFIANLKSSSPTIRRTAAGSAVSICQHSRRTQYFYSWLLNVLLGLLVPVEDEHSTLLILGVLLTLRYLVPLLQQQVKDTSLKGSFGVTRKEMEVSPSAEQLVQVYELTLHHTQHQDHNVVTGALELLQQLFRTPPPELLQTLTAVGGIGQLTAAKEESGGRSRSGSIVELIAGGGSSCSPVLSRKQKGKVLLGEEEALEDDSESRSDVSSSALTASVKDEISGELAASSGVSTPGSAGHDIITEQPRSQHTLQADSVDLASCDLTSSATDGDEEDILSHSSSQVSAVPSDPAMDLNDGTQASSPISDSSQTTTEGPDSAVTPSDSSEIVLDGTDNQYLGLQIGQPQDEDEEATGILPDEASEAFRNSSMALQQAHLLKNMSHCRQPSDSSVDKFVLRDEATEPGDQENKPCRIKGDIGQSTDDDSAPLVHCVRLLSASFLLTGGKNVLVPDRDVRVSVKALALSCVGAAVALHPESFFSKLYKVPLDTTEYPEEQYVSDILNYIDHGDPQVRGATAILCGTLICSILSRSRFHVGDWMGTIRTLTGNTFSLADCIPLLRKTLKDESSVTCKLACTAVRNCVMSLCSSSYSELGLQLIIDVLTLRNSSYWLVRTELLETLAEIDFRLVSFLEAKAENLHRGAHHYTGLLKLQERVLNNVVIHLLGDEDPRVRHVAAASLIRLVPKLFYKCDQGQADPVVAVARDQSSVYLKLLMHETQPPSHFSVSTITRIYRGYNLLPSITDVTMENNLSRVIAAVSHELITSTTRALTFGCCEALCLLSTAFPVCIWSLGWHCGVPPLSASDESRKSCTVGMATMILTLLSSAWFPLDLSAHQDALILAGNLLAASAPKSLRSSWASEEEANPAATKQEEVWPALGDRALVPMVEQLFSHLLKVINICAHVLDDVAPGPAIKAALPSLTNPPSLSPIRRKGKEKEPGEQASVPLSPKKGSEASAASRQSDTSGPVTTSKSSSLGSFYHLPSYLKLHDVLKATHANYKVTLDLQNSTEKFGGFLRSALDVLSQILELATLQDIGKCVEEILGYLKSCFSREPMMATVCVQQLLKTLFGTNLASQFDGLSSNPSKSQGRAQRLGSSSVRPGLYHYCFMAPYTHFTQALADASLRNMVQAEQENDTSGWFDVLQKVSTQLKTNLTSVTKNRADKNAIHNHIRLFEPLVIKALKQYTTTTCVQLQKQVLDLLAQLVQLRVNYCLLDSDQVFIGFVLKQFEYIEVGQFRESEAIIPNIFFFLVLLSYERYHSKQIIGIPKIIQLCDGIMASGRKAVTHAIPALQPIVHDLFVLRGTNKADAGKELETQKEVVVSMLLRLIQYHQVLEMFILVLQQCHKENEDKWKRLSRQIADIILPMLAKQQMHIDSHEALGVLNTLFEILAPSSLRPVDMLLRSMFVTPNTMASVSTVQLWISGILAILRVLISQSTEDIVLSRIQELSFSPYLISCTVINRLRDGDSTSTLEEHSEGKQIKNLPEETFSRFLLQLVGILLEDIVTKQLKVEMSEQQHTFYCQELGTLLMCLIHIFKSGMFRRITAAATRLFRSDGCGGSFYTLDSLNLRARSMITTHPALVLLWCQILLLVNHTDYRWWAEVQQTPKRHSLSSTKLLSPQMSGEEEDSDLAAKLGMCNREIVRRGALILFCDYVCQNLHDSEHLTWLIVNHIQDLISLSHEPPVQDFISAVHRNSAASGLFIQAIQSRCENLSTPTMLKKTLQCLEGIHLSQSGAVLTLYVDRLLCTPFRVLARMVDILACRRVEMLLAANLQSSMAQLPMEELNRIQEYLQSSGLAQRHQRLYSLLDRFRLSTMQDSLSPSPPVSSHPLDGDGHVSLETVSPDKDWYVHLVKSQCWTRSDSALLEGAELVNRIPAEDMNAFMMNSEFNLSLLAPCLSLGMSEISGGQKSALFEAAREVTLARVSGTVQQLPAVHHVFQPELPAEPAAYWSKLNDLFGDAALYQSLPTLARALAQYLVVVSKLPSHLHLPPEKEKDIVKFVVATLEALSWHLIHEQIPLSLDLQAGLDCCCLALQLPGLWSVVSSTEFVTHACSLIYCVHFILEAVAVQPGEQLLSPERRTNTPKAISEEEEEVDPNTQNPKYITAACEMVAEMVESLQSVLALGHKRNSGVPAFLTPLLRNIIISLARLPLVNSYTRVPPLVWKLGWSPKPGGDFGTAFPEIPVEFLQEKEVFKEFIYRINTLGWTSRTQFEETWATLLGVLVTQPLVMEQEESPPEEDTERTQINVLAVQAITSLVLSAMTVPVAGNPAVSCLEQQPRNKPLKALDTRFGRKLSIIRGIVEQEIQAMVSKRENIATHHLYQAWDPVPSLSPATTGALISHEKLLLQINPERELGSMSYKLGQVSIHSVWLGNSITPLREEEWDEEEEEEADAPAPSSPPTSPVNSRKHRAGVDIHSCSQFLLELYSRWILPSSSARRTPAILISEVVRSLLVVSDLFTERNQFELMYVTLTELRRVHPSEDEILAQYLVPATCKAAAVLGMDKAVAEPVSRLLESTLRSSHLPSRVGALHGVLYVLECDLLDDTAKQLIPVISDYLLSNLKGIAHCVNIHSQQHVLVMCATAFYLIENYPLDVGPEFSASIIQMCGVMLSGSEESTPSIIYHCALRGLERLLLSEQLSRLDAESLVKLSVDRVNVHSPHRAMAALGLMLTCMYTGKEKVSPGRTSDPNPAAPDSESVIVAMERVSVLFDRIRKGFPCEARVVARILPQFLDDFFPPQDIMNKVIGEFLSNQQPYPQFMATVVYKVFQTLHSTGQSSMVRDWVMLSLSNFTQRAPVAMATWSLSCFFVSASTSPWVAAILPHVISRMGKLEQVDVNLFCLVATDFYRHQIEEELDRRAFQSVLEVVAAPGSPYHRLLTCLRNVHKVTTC
Numbers stand for hits; - = inactive; . = not tested or not shown; + = active, no number. Most compounds without a hit are left out; they make up all but 3.5% or so of the library. Cut-off read from the data, not from the text of the source: active = inhibition above about 50%; inactive = the rest.

SMILES	Pf apPOL inh	mHTT CaM bind
Cc1nccn1-c1cc(NCCNC(=O)Nc2ccc(F)c(Cl)c2)ncn1	-	-
O=C(Nc1cccc2c1CCCC2)C1CCCN(c2cn[nH]c(=O)c2)C1 (stereo unspecified)	-	-
O=C1c2cccnc2C(=O)N1c1ccc(N2C(=O)c3cccnc3C2=O)c(Cl)c1	-	63.0
Cc1ccc(C(O)=C2C(=O)C(=O)N(C)C2c2ccccc2)cc1 (stereo unspecified)	-	-
Cc1ccc2nc(C(=O)Nc3cccc(F)c3)cc(N3CCOCC3)c2c1	-	-
CC(C)(O)C#Cc1ccc(C(=O)N2CCN(c3ccccc3F)CC2)cc1	-	-
CCOc1cc2c(c([N+](=O)[O-])c1)NC(c1ccc(Cl)cc1)C1CC=CC21 (stereo unspecified)	-	-
N#Cc1c(N)nc2c(c1-c1ccco1)CCCCCC2	-	-
CC1(C(=O)NCc2ccccc2)CCCN(C(=O)Nc2ccccc2C(F)(F)F)C1 (stereo unspecified)	-	-
COc1ccc(CN2CCc3nc(Nc4ccc5c(c4)OCCO5)ncc3C2)cc1OC	-	-
CC1(C)C2CCC1(C)C(OCC(O)CN1CCCCC1)C2 (stereo unspecified)	-	-
COc1ccc(N2C=C(C#N)S(=O)(=O)c3ccc(Cl)cc32)c(C)c1	-	-
N=C1N=NC(c2ccccc2)=CS/C1=C\c1ccc(F)cc1	-	59.2
CCOCCCNC(=O)N1CCn2c(C)ccc2C1C(C)C (stereo unspecified)	-	-
CC(=O)Nc1ccc(Nc2nc(-c3ccc(Cl)cc3)cs2)cc1	-	75.7
N#Cc1c(-c2ccco2)cc(-c2cccs2)[nH]c1=O	83.1	.
O=C1S/C(=C\c2ccccc2F)C(=O)N1CNc1cccc(F)c1	-	-
COc1cc(OC)cc(C(=O)N2CCC3(CC2)NC(=O)N(Cc2ccc(F)cc2)C3=O)c1	-	-
COc1ccc(OCC(=O)N2CCC3(CC2)Nc2cccnc2NC3=NC(C)(C)C)cc1	-	-
Cc1cc(=O)n(CC(=O)Nc2ccccc2)c(N2CCCCC2)n1	-	-
COCCCNC(=O)c1cnn2c(C)c(Cc3ccccc3C)c(C)nc12	-	-
CN(CCc1ccccc1)c1cc2c(c3c1ccn3C)C1CCC2O1 (stereo unspecified)	-	99.3
CC1(C)C(C=C(Cl)Cl)C1C(=O)Nc1ccc(Cl)c(Cl)c1 (stereo unspecified)	-	-
C=CCc1ccc(OCC(O)CN2CCN(c3ccc(OC)cc3)CC2)c(OC)c1 (stereo unspecified)	-	51.2
CC(=O)c1ccc(NS(=O)(=O)c2ccc3[nH]c4c(c3c2)CCCCC4)cc1	-	70
SMILES	Pf apPOL inh	mHTT CaM bind
CCCC1=NN(c2ccccc2)C(=O)/C1=C/c1cc(OC)c(OC)cc1Cl	-	-
N#Cc1c(NC(=O)c2cc3ncc(Br)cn3n2)sc2c1CCCC2	-	-
Cc1ccc(CN(Cc2cccnc2)C(=O)Nc2ccc(Cl)c(Cl)c2)cc1	-	81.0
CCOc1cc(-c2ccc(SC)cc2)cc(=O)c2c(C)oc(C)c12	-	70.0
Cc1ccc(-c2cc(-c3ccc(F)cc3)c(C#N)c(N)n2)o1	-	88
COc1cc(/C=C(\C#N)c2ccc([N+](=O)[O-])cc2)ccc1O	-	-
COc1c(C)cccc1C1=N/C(=C/c2cccc([N+](=O)[O-])c2)C(=O)O1	-	-
CC(=O)Nc1ccc(-c2noc(C3CCCN(C(=O)c4cc5ccccc5[nH]4)C3)n2)cc1 (stereo unspecified)	-	-
COc1ccc(C(C[N+](=O)[O-])c2c(C)[nH]c3ccccc23)cc1OC (stereo unspecified)	-	-
C=CCC(N)(CC=C)c1ccc(C(N)(CC=C)CC=C)cc1	-	-
COC(=O)C1=C(N)Oc2c(oc(CO)cc2=O)C1c1ccc(Cl)cc1 (stereo unspecified)	-	-
COc1ccc(N2CCN(/C(=N/O)c3nonc3N)CC2)c([N+](=O)[O-])c1	-	-
O=C1c2cccnc2C(=O)N1CCC1=CCCCC1	-	-
CCN(CC)C(C)CN1c2ccccc2Sc2ccccc21 (stereo unspecified)	-	.
CCCCC[C@@H](C)N1C[C@H](COCc2ccccc2)Oc2cc(N3CC[C@@H](O)C3)ccc2S1(=O)=O	-	57.5
Cc1ccc(C2Nc3ccccc3NC3=C2C(=O)CC(c2ccccc2F)C3)cc1 (stereo unspecified)	-	-
CCCNC(=O)c1cccc2c1CCN2C(=O)Nc1cccc(C)c1	-	-
COc1ccc(NC(=O)N2CCC3(C2)Nc2cccnc2NC3=NC2CCCC2)c(C)c1 (stereo unspecified)	-	-
COc1ccc(N2C(=O)/C(=C/c3ccccc3)N=C2c2ccccc2)c([N+](=O)[O-])c1	-	-
COc1ccc(NC(=O)N2CCCC2c2cc(C)no2)c(OC)c1 (stereo unspecified)	-	-
Cc1cc(/C=N/NC(N)=S)c(C)n1-c1sc2c(c1C#N)CCCC2	.	+
Cc1ccccc1Cn1c(=N)n(CC(O)c2ccc(Cl)c(Cl)c2)c2ccccc21 (stereo unspecified)	-	100
